Rin1-Abl PPI inh – human Rin1-Abl interaction inhibition; TR-FRET Rin1/Abl binding, biochemical; inhibition, % at 7.35 µM; 360,000 tested, 0.4% active; in the data active = inhibition above about 5%, passing the limit was not always enough
PKA-R1A activ – activates the PKA-R1A holoenzyme complex | P00514+P68181 | PKA-R1A dissociation, Cy5-IP20 fluorescence polarization; scaled: DMSO 0%, 113 µM cGMP 100% | activation, % at 11.4 µM | 340,000 tested, 0.083% active | AID 504707;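 active = percent activation above the mean of all tested compounds plus 3 SD, cut at about 19% in these data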;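 note: higher means more PKAc released from R1A so a rise in polarization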
IDE cell activ – IDE (human) activation, cell-based. P14735. HEK cells, FAbeta-B cleavage, fluorescence polarization; 0% vehicle, 100% cell-free pure enzyme wells. activation, % at 5.96 µM. 340,000 tested, 0.073% active. AID 493087;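 active = activation above the mean of all tested compounds plus 3 SD, set per screening campaign, cut at about 17% in these data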
E coli Lon inh – inhibits E. coli Lon protease | 360,000 tested, 0.42% active | inhibition, % at 7.94 µM | purified E. coli Lon protease, fluorescence polarization; in the data active = inhibition above about 13%, passing the limit was not always enough;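 note: 0% = enzyme with probe and DMSO and 100% = no enzyme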
PKA-R2B act – activates the human PKA-R2B holoenzyme complex; P22694+P31323; 340,000 tested, 0.079% active; AID 504700; PKA-R2B holoenzyme dissociation, Cy5-IP20 fluorescence polarization; R2B truncated from residue 108, S112A mutant; 0% DMSO only, 100% 113 µM cGMP; activation, % at 11.4 µM;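 active = activation above a cutoff set at the mean over all compounds plus 3 SD, cut at about 18% in these data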;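 note: higher means more holoenzyme dissociation and a rise in polarization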
Target sequence (P31323 whole entry, looked up, other chains not shown, the tested form may be a part): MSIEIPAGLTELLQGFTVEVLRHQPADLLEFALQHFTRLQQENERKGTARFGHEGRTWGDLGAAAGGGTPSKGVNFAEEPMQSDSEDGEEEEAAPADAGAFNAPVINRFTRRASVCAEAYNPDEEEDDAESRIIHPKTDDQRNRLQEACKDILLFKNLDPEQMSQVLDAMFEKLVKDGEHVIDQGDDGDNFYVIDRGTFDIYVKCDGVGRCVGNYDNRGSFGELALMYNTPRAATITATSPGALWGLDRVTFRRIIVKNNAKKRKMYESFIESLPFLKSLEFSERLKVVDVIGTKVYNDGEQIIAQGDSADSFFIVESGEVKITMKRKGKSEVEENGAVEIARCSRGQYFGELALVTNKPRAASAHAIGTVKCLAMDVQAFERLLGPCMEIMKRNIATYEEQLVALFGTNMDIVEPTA
IDE inh – inhibitors of human insulin-degrading enzyme in cells | HEK cells, FAbetaB cleavage, fluorescence polarization | AID 434962 | 320,000 tested, 0.41% active | inhibition, % at 5.59 µM;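 active = percent inhibition above the average of all tested compounds plus 3 SD, set per screening campaign, cut at about 16% in these data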;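 note: IDE supplied by intact live HEK cells; FP after avidin binding of uncleaved biotin substrate so inhibition keeps polarization high; 0% = DMSO wells and 100% = 60 µM reference IDE inhibitor Ii1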
Rin1 Abl conf – Rin1-Abl interaction inhibition confirmation. 1,300 tested, 49% active. TR-FRET Rin1-Abl binding, purified proteins. inhibition, % at 7.35 µM. shares compounds with Rin1-Abl PPI inh. AID 602124; in the data active = inhibition above about 6.5%
GFP quench-1 – GFP fluorescence interference artifact; shares compounds with Rin1-Abl PPI inh; inhibitors/quenchers counterscreen; inhibition, % at 6.75 µM; 1,300 tested, 8.5% active; in the data active = inhibition above about 6.5%;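 note: ABL1-eGFP fusion protein alone without its partner RIN1-SBP; 0% = protein with vehicle and 100% = wells lacking protein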
GFP quench dose – counter-screen for Rin1-Abl inhibitors: GFP quenchers, dose response. 230 tested, under 10 active. GFP fluorescence interference/quenching counterscreen. AID 602182. shares compounds with Rin1-Abl PPI inh. IC50, µM;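 note: ABL1-eGFP fusion protein alone without its RIN1 binding partner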
GFP quench-2 – counter-screen for Rin1-Abl interaction inhibitors: GFP fluorescence quenching. shares compounds with Rin1-Abl PPI inh. GFP fluorescence quenching counterscreen, biochemical. IC50, µM. 25 tested, under 10 active
* hit, by the source's call; x = no result shown. A selection: hits, their analogues and other compounds. The true share with any hit is near 1.3%. Unless noted, the rule behind the calls is not given here.

SMILES	Rin1-Abl PPI inh	PKA-R1A activ	IDE cell activ	E coli Lon inh	PKA-R2B act	IDE inh	Rin1 Abl conf	GFP quench-1	others
Cc1cc(C)cc(NC(=O)CN2CCN(CCN=CC3=C(O)CC(c4ccc(Cl)cc4)CC3=O)CC2)c1 (stereo unspecified)	-3	7	0	-3	-5	4	x	x
CC(=O)C1=C(C)N(Cc2ccccc2)C(=O)N[C@H]1c1cccc(F)c1	0	-1	3	-5	-2	9	x	x
Cc1ccc(NC2CCCN(C(=O)CN3C(=O)c4ccccc4C3=O)C2)cc1C (stereo unspecified)	9.8*	7	3	-5	5	-3	0	0
CN(CCc1ccccc1)C(=O)c1ccc(NC(=O)Cc2ccc(NC(=O)C3CCN(C(=O)c4ccccc4)CC3)cc2)cc1	41*	0	0	1	2	x	42*	1	GFP quench dose=>67;GFP quench-2=>68
CCOC(=O)N1CCN(C(=O)Nc2ccc(NC(=O)N3CCN(C(=O)OCC)CC3)cc2)CC1	33*	-5	2	3	2	2	38*	-1	GFP quench dose=>68;GFP quench-2=>68
CCOC(=O)c1ccccc1NC(=O)c1cccc([N+](=O)[O-])c1	9.8*	0	1	-10	-1	1	-3	0
C=CCn1c(C)nnc1SCC(=O)Nc1nc(C)c(C(=O)N(C)C)s1	13*	-3	0	-6	6	-5	0	0
O=C1C(=O)N(CCCN2CCOCC2)C(c2ccc([N+](=O)[O-])cc2)/C1=C(/O)c1ccc2c(c1)OCO2 (stereo unspecified)	0	-5	-1	1	-7	1	x	x
Cc1cccc(C(=O)Nc2cccc(C(=O)N/N=C/c3ccccn3)c2)c1	19*	-2	1	0	0	0	-3	0
CC1(C)S/C(=N/N=C/c2ccco2)NC1=O	3	-21	5	1	-7	-1	x	x
Clc1ccc(C2[C@H]3CN(Cc4cccnc4)[C@H](c4ccccc4)C34CC2(c2cccnc2)C4)cn1 (stereo partly specified)	59*	-6	1	-3	-13	-1	72*	0
Cc1c(C(=O)NCC(c2ccco2)N(C)C)oc2c(Cl)cccc12 (stereo unspecified)	39*	2	10	-10	-12	8	47*	0	GFP quench dose=>68;GFP quench-2=>68
Cc1nnc(SCc2nc3ccccc3[nH]2)s1	18*	-4	-4	7	-4	5	29*	-1	GFP quench dose=>68
CCOC(=O)C1CCCN(C(=O)c2cn(C)c(=O)c3cc(OC)c(OC)cc23)C1 (stereo unspecified)	25*	-12	-7	4	1	4	32*	0	GFP quench dose=>68
COc1ccc(-c2noc(CN3C(=O)c4ccccc4C3=O)n2)cc1	2	3	0	-3	-6	-1	x	x
COC(C(=O)C(O)C(C)O)C1Cc2cc3cc(OC4CC(OC5CC(O)C(O)C(C)O5)C(O)C(C)O4)c(C)c(O)c3c(O)c2C(=O)C1OC1CC(OC2CC(OC3CC(O)C(OC)C(C)O3)C(O)C(C)O2)C(O)C(C)O1 (stereo unspecified)	13*	-5	0	-18	-1	x	0	-1
COC(=O)c1sc(NC(=O)C(C)C)c(C(=O)OC)c1C	2	-4	1	-10	5	8	x	x
O=C(COC(=O)c1cccs1)NC1CCCCC1	-1	-17	4	-2	-6	2	x	x
O=C(O)/C=C/C(=O)Nc1ccc(-n2nccc2C(F)(F)F)cc1	-2	-4	5	1	-3	-2	x	x
CC1NC(=O)NC1CCCCC(=O)O (stereo unspecified)	8.1*	-7	10	2	17	3	9.0*	0
COc1ccc(C2c3[nH]c4ccccc4c3C[C@H]3C(=O)N(C4CCN(Cc5ccccc5)CC4)CC(=O)N23)cc1OC (stereo partly specified)	10*	6	3	2	6	3	8.2*	0
CCC1CCCCN1S(=O)(=O)c1ccc(NC(=O)c2cccs2)cc1 (stereo unspecified)	10*	-9	-4	-6	-1	6	0	-1
COc1ccc(CN2C[C@@H](CO)O[C@@H](n3cnc4c(NC5CCC5)ncnc43)C2)cc1	12*	x	x	-3	x	x	11*	0
COc1ccc(C(=O)/C=C/Nc2cc(C)on2)c(OC)c1	3	-3	0	1	9	-6	x	x
CCCCN(C(=O)C1=COCCO1)c1c(N)n(Cc2ccccc2)c(=O)[nH]c1=O	4	-7	4	-1	-2	1	x	x
SMILES	Rin1-Abl PPI inh	PKA-R1A activ	IDE cell activ	E coli Lon inh	PKA-R2B act	IDE inh	Rin1 Abl conf	GFP quench-1	others
CCCCNC(=O)C1(C)CCCCCN1Cc1cccc2c(OC)cc(C(=O)OCC)cc12 (stereo unspecified)	6.9*	x	x	8	x	x	-2	1
O=C(O)CCC(=O)N1CCCC1	1	-7	2	4	2	-3	x	x
CCCC(=O)NC(c1cccs1)c1cc(Cl)c2cccnc2c1O (stereo unspecified)	6	-7	-3	1	-13	10	x	x
CCN(CC)CCCNC(=O)Cn1cc2c(n1)CCC(C)C2 (stereo unspecified)	4	3	4	-1	0	1	x	x
COc1cccc(CNCc2ccccc2OC)c1	1	-10	3	-7	-4	-1	x	x
CCCS(=O)(=O)NC(=O)C1(C)CCCN(C(=O)c2ccc(F)cc2Cl)C1 (stereo unspecified)	0	x	x	-8	x	x	x	x
CN(C)CCN(Cc1ccco1)c1ccccn1	1	4	1	-4	-9	x	x	x
CC(Sc1nccn1C)C(=O)Nc1ccc(C(N)=O)cc1 (stereo unspecified)	10*	10	0	-6	1	-1	-2	0
CCOc1ccc(S(=O)(=O)Nc2cccc(C(=O)N3CCN(c4cccc(OC)c4)CC3)c2)cc1	0	3	3	-2	0	-3	x	x
